The results in this text go back to PubChem BioAssay (NCATS).

Values joined by “and” are separate entries in the source; they are usually repeats but may differ in a detail not shown here. Equal values may be shown once. Records with an inconclusive call do not appear. Active and inactive are the calls of the source. Unless noted, calls come from the whole dose curve.

In assay [1] the target is Estrogen receptor (Homo sapiens) (UniProt P03372). As to the kind of experiment: qHTS assay for small molecule antagonists of estrogen receptor alpha signaling (AID 588513; active = well fitted curve in the direction sought with a large enough effect in the signal ratio, with a control signal flat, not every such curve was filed as active; the % refers to the signal ratio; note: % is set by controls: 0 for no effect and ±100 for the full control effect). The conditions noted are these: ER-alpha-UAS-bla HEK293, beta-lactamase ratio, antagonist mode; series mostly up to 76.9 µM. The gist of the method:
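Antagonist mode: inhibition of 0.5 nM 17-beta-estradiol-driven beta-lactamase reporter in HEK 293 ER-alpha-UAS-bla cells, 18 h at 37C, CCF4 readout after 2 h at RT. Normalised to estradiol and DMSO; titration fitted to Hill.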
Background: In qHTS, concentration-response curves come from the screen itself.

The target is the same in assay [2]. As to the kind of experiment: qHTS assay for small molecule agonists of estrogen receptor alpha signaling (AID 588514).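 Note: 0% = vehicle only and 100% = reference agonist; nearly all actives have a fitted effect of over 70% in size.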 The conditions noted are these: ER-alpha-UAS-bla HEK293, beta-lactamase ratio, 18 h, percent of full estradiol response, vehicle zero; series mostly up to 76.8 µM. The gist of the method: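 Reporter-gene assay. […] controls beta-lactamase in HEK 293 GripTite cells; after 18 hrs with compound, CCF4 substrate is added for 2 hrs and fluorescence is read.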

Assay [3] addresses Bile acid receptor (Homo sapiens) (UniProt Q96RI1). Briefly: qHTS assay for small molecule antagonists of farnesoid X receptor signaling (AID 588526). Note: % is set by controls: 0 for no effect and ±100 for the full control effect. The conditions noted are these: HEK293T FXR-UAS-bla, beta-lactamase ratio, antagonist mode; series mostly up to 76.7 µM. The gist of the method: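 Antagonist mode: titrated compounds tested against chenodeoxycholic acid stimulation (normalized to 50 uM CDCA and DMSO) in GeneBLAzer HEK293T cells for 16 h. Beta-lactamase read by CCF4 fluorescence; IC50 from Hill fits.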

The target in assay [4] is Glucocorticoid receptor (Homo sapiens) (UniProt P04150). Briefly: qHTS assay for small molecule agonists of glucocorticoid receptor signaling (AID 588532; active = well fitted curve in the direction sought with a large enough effect in the signal ratio, with a control signal flat; the % refers to the signal ratio;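 note: 100% = dexamethasone at 0.1 µM and 0% = DMSO only wells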). The conditions noted are these: HeLa MMTV-bla, beta-lactamase ratio, agonist, 18 h; stronger effect = higher value; percent of dexamethasone control, DMSO zero. The gist of the method:
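Cells were plated and rested 3-5 h at 37 C, compounds were added in titration and incubated 18 h, then CCF4 substrate was loaded for 2 h at RT before reading blue/green fluorescence. EC50 came from Hill-equation fitting.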

The target is the same in assay [5]. Briefly: qHTS assay for small molecule antagonists of glucocorticoid receptor signaling (AID 588533; active = well fitted inhibition curve with a large enough effect in the signal ratio, with a control signal flat, not every such curve was filed as active; the % refers to the signal ratio;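 note: cells stimulated with 2 nM dexamethasone as agonist; % is set by controls: 0 for no effect and ±100 for the full control effect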). The conditions noted are these: HeLa MMTV-bla, GRE beta-lactamase ratio, antagonist mode, 18 h; series mostly up to 76.8 µM. A digest of the protocol:
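Antagonist-mode qHTS: compound titrations added to GRE-bla HeLa cells, then dexamethasone 2 nM final; 18 h, 37 C. CCF4 FRET fluorescence normalized to dexamethasone and DMSO; IC50 from Hill fit.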

Assay [6] is described as follows: qHTS assay for small molecule antagonists of peroxisome proliferator-activated receptor delta signaling (AID 588535; active = well fitted inhibition curve with a large enough effect in the signal ratio, with a control signal flat, not every such curve was filed as active; the % refers to the signal ratio;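 for max response: cells co-treated with a PPAR-delta agonist as stimulator during compound exposure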). The conditions noted are these: HEK293T PPARd-UAS-bla, beta-lactamase FRET ratio, 18 h; 460 nm channel. A digest of the protocol:
(§1)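 Cells were seeded at 4000 per well in assay medium containing 2% charcoal/dextran FBS and held 5 hrs at 37 C. Compounds were then added for 18 hrs. CCF4 substrate was applied for 2 hrs at room temperature before fluorescence reading.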

For assay [7], the target named is Peroxisome proliferator-activated receptor delta (Homo sapiens) (UniProt Q03181). Described as above. The conditions noted are these: HEK293T PPARd-UAS-bla, beta-lactamase FRET ratio, 18 h; series mostly up to 76.7 µM. The gist of the method: as §1
Sequence of Peroxisome proliferator-activated receptor delta (Homo sapiens) (Q03181 whole entry, looked up): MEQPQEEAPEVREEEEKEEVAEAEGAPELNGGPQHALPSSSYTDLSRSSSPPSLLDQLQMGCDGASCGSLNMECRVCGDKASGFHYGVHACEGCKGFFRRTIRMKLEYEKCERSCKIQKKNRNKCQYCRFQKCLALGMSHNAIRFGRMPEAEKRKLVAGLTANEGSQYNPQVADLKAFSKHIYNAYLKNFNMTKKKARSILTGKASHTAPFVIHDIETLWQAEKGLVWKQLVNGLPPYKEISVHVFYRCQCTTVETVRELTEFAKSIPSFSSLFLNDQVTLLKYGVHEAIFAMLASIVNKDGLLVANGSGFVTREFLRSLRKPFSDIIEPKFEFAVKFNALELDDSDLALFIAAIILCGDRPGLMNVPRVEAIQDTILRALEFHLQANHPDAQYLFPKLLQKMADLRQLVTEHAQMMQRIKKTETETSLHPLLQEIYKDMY
Assay [8] deals with Peroxisome proliferator-activated receptor gamma (Homo sapiens) (UniProt P37231). Briefly: qHTS assay for small molecule agonists of peroxisome proliferator-activated receptor gamma signaling (AID 588536; active = well fitted curve in the direction sought with a large enough effect in the signal ratio, with a control signal flat, not every such curve was filed as active; the % refers to the signal ratio;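 note: 0% = DMSO basal wells and 100% = rosiglitazone at 2 µM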). The conditions noted are these: HEK293 PPARg-UAS-bla, beta-lactamase ratio, 16 h, percent of rosiglitazone response, DMSO as zero; series mostly up to 76.7 µM. A digest of the protocol:
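GeneBLAzer PPAR-gamma-UAS-bla HEK293 cells in 1% charcoal/dextran-treated FBS medium were treated 16 h at 37 C with compounds. Beta-lactamase activity was read by CCF4 ratio (460/530 nm). Response was normalized to 2 uM rosiglitazone (100%) and DMSO, then Hill-fitted for EC50 and efficacy.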

The target in assay [9] is Androgen receptor (Homo sapiens) (UniProt P10275). As to the kind of experiment: qHTS assay for small molecule antagonists of androgen receptor signaling (AID 588516; active = well fitted curve in the direction sought with a large enough effect in the signal ratio, with a control signal flat, not every such curve was filed as active; the % refers to the signal ratio; note: % is set by controls: 0 for no effect and ±100 for the full control effect). The conditions noted are these: AR-UAS-bla HEK293, beta-lactamase ratio, antagonist mode, 16 h; series mostly up to 76.8 µM. The gist of the method:
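Antagonist mode: inhibition of R1881-stimulated (10 nM final) bla reporter in GeneBLAzer AR HEK 293 cells, 16 h at 37C, compounds titrated. IC50 and efficacy from Hill-equation fits of 405/460–530 nm FRET ratios.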

For assay [10] the target is unchanged. As to the kind of experiment: qHTS assay for small molecule agonists of androgen receptor signaling (AID 588515; active = well fitted curve in the direction sought with a large enough effect in the signal ratio, with a control signal flat; the % refers to the signal ratio; note: % is set by controls: 0 for no effect and ±100 for the full control effect). The conditions noted are these: AR-UAS-bla HEK293, beta-lactamase ratio, agonist 16 h; stronger effect = higher value. The gist of the method:
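EC50 and efficacy came from Hill fits of titrations (up to 92 uM) normalized to 30 nM R1881 as 100% and DMSO as 0%. Compound exposure was 16 h at 37 C on AR-UAS-bla HEK293 cells, with a 405/460/530 nm CCF4 fluorescence read.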

Sequence of Androgen receptor (Homo sapiens) (P10275 whole entry, looked up): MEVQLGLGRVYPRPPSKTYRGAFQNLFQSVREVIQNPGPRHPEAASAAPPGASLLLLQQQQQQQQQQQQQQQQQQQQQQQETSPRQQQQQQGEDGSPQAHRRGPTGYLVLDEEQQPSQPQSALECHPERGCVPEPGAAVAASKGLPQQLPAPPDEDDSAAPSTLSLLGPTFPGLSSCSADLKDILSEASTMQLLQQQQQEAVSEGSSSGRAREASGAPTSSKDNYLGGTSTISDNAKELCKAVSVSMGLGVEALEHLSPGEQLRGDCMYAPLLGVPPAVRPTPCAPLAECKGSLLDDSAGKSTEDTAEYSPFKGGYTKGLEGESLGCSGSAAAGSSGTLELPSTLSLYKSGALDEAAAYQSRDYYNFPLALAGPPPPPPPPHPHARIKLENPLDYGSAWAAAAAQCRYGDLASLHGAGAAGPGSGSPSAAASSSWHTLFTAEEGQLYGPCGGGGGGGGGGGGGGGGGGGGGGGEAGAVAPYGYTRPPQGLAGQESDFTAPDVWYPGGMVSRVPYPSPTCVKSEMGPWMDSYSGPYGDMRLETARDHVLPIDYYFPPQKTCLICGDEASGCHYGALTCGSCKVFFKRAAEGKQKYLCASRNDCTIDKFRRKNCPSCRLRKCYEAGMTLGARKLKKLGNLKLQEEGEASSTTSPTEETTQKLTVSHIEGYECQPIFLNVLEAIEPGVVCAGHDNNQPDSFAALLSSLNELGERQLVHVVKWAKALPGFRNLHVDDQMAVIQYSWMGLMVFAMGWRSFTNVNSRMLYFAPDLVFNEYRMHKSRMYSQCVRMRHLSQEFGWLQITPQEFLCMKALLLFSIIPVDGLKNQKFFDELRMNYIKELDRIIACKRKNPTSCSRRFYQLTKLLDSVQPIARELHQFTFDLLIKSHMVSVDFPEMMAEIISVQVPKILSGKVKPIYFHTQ
Sequence of Peroxisome proliferator-activated receptor gamma (Homo sapiens) (P37231 whole entry, looked up): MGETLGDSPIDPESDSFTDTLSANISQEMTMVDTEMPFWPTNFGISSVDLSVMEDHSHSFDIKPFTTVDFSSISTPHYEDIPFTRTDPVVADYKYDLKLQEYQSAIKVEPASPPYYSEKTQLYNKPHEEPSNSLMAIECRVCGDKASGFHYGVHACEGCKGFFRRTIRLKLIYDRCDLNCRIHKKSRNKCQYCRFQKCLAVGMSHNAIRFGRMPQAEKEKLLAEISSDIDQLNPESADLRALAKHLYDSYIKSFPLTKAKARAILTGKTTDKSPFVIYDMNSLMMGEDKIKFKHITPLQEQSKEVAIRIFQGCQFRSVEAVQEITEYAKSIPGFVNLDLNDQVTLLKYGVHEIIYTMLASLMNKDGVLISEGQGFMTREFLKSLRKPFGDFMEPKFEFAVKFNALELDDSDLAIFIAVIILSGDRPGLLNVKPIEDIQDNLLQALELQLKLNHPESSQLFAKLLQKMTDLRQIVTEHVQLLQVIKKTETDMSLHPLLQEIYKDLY
Sequence of Glucocorticoid receptor (Homo sapiens) (P04150 whole entry, looked up): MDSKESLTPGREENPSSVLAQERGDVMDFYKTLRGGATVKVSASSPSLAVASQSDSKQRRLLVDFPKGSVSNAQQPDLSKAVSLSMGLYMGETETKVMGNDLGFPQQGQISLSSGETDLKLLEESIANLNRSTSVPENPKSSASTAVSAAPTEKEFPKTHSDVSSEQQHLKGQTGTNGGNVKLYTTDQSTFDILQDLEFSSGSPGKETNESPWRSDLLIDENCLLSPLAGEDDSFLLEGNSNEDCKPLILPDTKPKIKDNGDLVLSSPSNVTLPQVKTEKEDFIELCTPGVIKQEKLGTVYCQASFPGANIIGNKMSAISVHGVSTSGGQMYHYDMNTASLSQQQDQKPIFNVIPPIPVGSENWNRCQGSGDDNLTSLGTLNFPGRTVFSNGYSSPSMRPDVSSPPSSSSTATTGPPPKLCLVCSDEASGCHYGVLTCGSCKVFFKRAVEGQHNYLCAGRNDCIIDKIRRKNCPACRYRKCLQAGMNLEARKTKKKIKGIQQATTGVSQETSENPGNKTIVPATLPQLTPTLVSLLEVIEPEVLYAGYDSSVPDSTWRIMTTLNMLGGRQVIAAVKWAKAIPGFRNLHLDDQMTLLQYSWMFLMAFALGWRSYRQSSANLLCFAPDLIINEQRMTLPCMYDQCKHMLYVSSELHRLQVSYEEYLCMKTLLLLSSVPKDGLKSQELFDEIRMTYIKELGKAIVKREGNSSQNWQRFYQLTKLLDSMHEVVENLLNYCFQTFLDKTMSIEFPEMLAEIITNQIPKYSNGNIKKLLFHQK
Sequence of Bile acid receptor (Homo sapiens) (Q96RI1 whole entry, looked up): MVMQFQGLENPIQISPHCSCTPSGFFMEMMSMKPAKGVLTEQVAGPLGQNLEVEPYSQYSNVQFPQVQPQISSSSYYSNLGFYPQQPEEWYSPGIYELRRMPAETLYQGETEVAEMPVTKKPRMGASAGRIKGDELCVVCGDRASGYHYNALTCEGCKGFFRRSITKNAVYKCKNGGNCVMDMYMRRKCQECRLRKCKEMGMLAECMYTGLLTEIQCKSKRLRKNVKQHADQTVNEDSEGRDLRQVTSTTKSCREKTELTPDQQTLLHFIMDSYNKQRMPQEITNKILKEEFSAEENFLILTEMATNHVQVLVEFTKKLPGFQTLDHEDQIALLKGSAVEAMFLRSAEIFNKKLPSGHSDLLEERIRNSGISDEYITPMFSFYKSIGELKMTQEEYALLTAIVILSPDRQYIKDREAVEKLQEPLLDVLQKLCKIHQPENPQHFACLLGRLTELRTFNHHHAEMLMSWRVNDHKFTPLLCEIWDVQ
Sequence of Estrogen receptor (Homo sapiens) (P03372 whole entry, looked up): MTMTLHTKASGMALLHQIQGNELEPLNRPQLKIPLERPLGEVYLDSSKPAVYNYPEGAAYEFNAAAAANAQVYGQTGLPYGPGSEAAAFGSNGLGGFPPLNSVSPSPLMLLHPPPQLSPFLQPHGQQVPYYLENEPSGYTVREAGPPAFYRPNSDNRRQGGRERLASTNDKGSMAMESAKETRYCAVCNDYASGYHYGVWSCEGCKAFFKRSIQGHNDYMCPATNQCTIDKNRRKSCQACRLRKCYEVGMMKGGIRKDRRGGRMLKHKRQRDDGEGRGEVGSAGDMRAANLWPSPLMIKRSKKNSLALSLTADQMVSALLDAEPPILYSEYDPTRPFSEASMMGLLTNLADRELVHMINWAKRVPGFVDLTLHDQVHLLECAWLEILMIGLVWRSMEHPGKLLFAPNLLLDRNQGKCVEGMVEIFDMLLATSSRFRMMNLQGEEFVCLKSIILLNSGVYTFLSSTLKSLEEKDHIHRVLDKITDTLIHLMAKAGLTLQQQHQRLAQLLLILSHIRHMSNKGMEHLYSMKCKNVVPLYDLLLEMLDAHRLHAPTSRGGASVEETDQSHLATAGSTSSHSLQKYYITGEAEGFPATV

`CCCCCCCC(=O)OCC(COC(=O)CCCCCCC)OC(=O)CCCCCCC`: the result in [1], in [2], in [3], in assay [5], in assay [7] and in assay [8] was inactive. For the same compound, the activation in [4] was 2.19% (inactive). Also, the max response in [6] turned out to be 17.8%.
As to `COC(=O)c1ccc(O)cc1`, the outcome in assay [2], in assay [5], in assay [7] and in assay [8] was inactive. The activation in assay [4] was 15.6% (inactive). In assay [6], the max response turned out to be 34.1%.
For the compound `CCCCCCCCCCCCCCCCCCO`, the outcome in assay [1], in assay [2], in assay [5], in assay [7] and in assay [8] was inactive. Further, in assay [4], the activation is -8.91% (inactive). For the same compound, in assay [6], the max response was 2.82%.
As to `Cc1cc(=O)[nH]c(=S)[nH]1`, the result in assay [1], in assay [2], in assay [3], in [5] and in assay [8] was inactive. The activation in assay [4] is -0.999% (inactive).
As to `Nc1ccc(S(=O)(=O)c2ccc(N)cc2)cc1`, the result in assay [1], in assay [2], in assay [3], in assay [7] and in [8] was inactive. For the same compound, in [6], the max response is -19.4% and 10.1%.
Consider `Cc1c(C(=O)NCCO)[n+](=O)c2ccccc2n1[O-]`, for which the outcome in [9], in assay [5], in [7] and in [8] was inactive. For the same compound, the activation in [4] is 0.345% (inactive). Also, in [6], the max response was -20%.
Regarding `CCCCOC(=O)c1ccc(N)cc1`, the outcome in assay [1] and in [8] was inactive. For the same compound, the activation in [4] was -4.26% (inactive).
Take `Cc1ccc(C(C)C)c(O)c1`: the outcome in assay [1], in [5], in assay [7] and in [8] was inactive. Further, the activation in assay [4] is -10.5% (inactive). The max response in assay [6] was -0.969%.
Turning to `COc1ccc(O)cc1`, the activation in assay [10] was -4.19% (inactive); in [4] it was -2.84% (inactive). For the same compound, the outcome in [9], in assay [5] and in [7] was inactive. The max response in [6] stood at 3.48%.
On to `OC[C@@H](O)[C@@H](O)[C@H](O)[C@H](O)CO`, for which the result in assay [2] and in assay [8] was inactive.
For the compound `CC(=O)Nc1ccc(C(=O)O)cc1`, the outcome in assay [1], in assay [2], in [5] and in [8] was inactive. Besides, in assay [4], the activation was -0.936% (inactive).
Take `O=C(c1ccccc1)C(O)c1ccccc1` (centres undefined): the activation in assay [4] was 2.68% (inactive) and -5.31% (inactive). For the same compound, the result in assay [5], in assay [7] and in assay [8] was inactive. In addition, in assay [6], the max response is -5.59% and -16%.
For `CCCC(O)C(CC)CO` (centres undefined), the outcome in [1], in assay [2], in assay [7] and in assay [8] was inactive. The max response in assay [6] is 2.27%.
As to `CCN(CC)C(=O)c1cccc(C)c1`, the outcome in assay [1], in assay [2], in assay [3], in assay [5], in assay [7] and in [8] was inactive. Also, the activation in assay [4] is -2.58% (inactive) and -6.82% (inactive). Further, the max response in assay [6] is -21.8%.
Turning to `CC[N+](CC)(CC(=O)Nc1c(C)cccc1C)Cc1ccccc1`, the result in [1], in assay [2] and in assay [8] was inactive.
Consider `CC(C)=CCC/C(C)=C/CO`, for which the activation in assay [10] was 8.43% (inactive). Besides, the outcome in [9], in [3], in assay [5], in [7] and in assay [8] was inactive. Further, the max response in assay [6] is -8.02%.
Take `CC(=O)OCC(COC(C)=O)OC(C)=O`: the activation in [4] is -5.82% (inactive). Further, the outcome in assay [5], in [7] and in [8] was inactive. Besides, in assay [6], the max response is -24.1% and 22.8%.
For `FC(F)(F)C(Cl)Br` (centres undefined), the outcome in assay [1], in assay [2], in [5], in assay [7] and in assay [8] was inactive. In addition, the activation in [4] is -1.46% (inactive). The max response in assay [6] is -35.1%.
As to `Cc1cc(O)cc(C)c1Cl`, the outcome in assay [5], in assay [7] and in [8] was inactive. The max response in assay [6] was 24.1%.
For `CC(=O)NS(=O)(=O)c1ccc(N)cc1`, the result in assay [1], in assay [2], in assay [5] and in assay [7] was inactive. The activation in assay [4] was -1.25% (inactive). Besides, the max response in assay [6] was found to be 26.9%.
Take `Cc1c(N(C)C)c(=O)n(-c2ccccc2)n1C`: the outcome in assay [1], in assay [2], in assay [3], in assay [5] and in [7] was inactive. Besides, the activation in [4] was 1.22% (inactive) and -3.75% (inactive). Moreover, the max response in [6] worked out at 15.6%.
Take `CC(=O)Nc1ccccc1`: the result in assay [1], in [2], in [3], in [5], in [7] and in [8] was inactive. The activation in [4] was -0.909% (inactive). Moreover, the max response in assay [6] turned out to be 17.1%.
Turning to `O=C(OOC(=O)c1ccccc1)c1ccccc1`, the result in assay [1], in [2], in [5] and in [8] was inactive. Also, in assay [4], the activation was 6.15% (inactive).
As to `O=C(O)CCCCC1CCSS1` (centres undefined), the result in [1], in [2], in assay [5], in [7] and in [8] was inactive. The activation in [4] is -0.0197% (inactive) and 20% (inactive). Moreover, the max response in [6] is 4.26%.
On to `O=C1C(c2[nH]c3ccccc3c2O)=Nc2ccccc21`, for which the outcome in assay [3], in assay [5] and in assay [7] was inactive. The activation in assay [4] was 5.37% (inactive). The max response in assay [6] was 32.9%.
For the compound `CCCCCC(N)=O`, the max response in assay [6] is -31.8%. For the same compound, the outcome in assay [7] and in assay [8] was inactive.
Take `C=CCNC(N)=S`: the max response in assay [6] is 13.5%. The outcome in assay [7] and in [8] was inactive.
`Cc1cc(C)nc(NS(=O)(=O)c2ccc(N)cc2)n1`: the result in assay [3], in assay [5], in assay [7] and in assay [8] was inactive. In assay [4], the activation is 5.22% (inactive) and 0.742% (inactive). For the same compound, the max response in assay [6] was 18.4% and -14.9%.
`CC1CC(OC(=O)c2ccccc2O)CC(C)(C)C1` (centres undefined): in [4], the activation was 2.49% (inactive). Also, the outcome in assay [5], in assay [7] and in [8] was inactive. For the same compound, the max response in [6] is 23.9%.
As for `Cc1cccc(Nc2ccccc2C(=O)O)c1C`, the result in [5] was inactive.
For the compound `CC(=O)Nc1cccc(O)c1`, the outcome in assay [1], in assay [2] and in [8] was inactive.
